Most compounds without a hit are left out; they make up all but 9.2% or so of the library.
ELG1 genotox = inducers of genotoxicity in HEK293T ELG1-luciferase cells | HEK293T ELG1-luciferase reporter, luminescence, 16 h | Potency, µM (highest dose often 46 µM), without a hit: at the top dose activity change, positive = activation, actives largely listed as activators | hit rate 1.3% among 330,000 | AID 504466; further: % of control where 0% means no effect; nearly all actives have a fitted effect of over 60% in size
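Cells (2,000/well) expressing the ELG1-luciferase fusion are dosed by pin tool and kept 16 hr at 37 °C, 5% CO2. Signal comes from ONE-Glo luciferase reagent after 30 min at room temperature.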
ELG1 DNA repair = blocks ELG1-dependent DNA repair in HEK293T cells. HEK293T ELG1-luciferase reporter, luminescence, 16 h; DNA damage induced by 5-fluorouridine. hit rate 2.3% among 330,000. Potency, µM (top dose mostly 46.1 µM), inactives show at the top dose activity change, negative = inhibition, usual class: inhibitors; further: on the % scale 0 is the no-effect control and ±100 the full control effect; nearly all actives have a fitted effect of over 55% in size
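DMSO vehicle served as the neutral condition. Each well held 2,000 cells given 5-fluorouridine plus compound; after 16 hr at 37 °C/5% CO2, ONE-Glo was added and luciferase measured 30 min later.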
SMN2 splice enh = increases expression of the SMN2 splice variant; Potency, µM (top dose mostly 46.1 µM), for the others: at the top dose activity change, positive = activation, usual class: activators; AID 1458; hit rate 2.8% among 210,000; HEK293 SMN2-luciferase splicing reporter, luminescence, 30-36 h; further: % of control where 0% means no effect; nearly all actives have a fitted effect of over 55% in size
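qHTS luciferase splicing reporter: luminescence rises when SMN2 exon 7 is included in transfected HEK293 cells. Compound exposure lasted 30-36 h at 37C, with 4.5 mM final sodium butyrate as control, followed by a ONE-Glo read.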
NPC1 prom act = activates the NPC1 promoter; Potency, µM (titrated, usually from 9.22 µM), without a hit: top-dose activation, hits mostly activators; Huh7 NPC1 promoter luciferase reporter, 24 h; hit rate 2.4% among 320,000; further: % of control where 0% means no effect; nearly all actives have a fitted effect of over 60% in size
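Quantitative HTS used a cell-based reporter: Huh7 cells stably bearing the NPC1 promoter upstream of luciferase were treated with compounds for 24 h, and promoter activation was read as luminescence.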
FLuc modulator = inhibits or activates purified firefly luciferase, miR-21 counter-screen; purified FLuc, Km substrates, luminescence inhibition; hit rate 6.9% among 360,000; Potency, µM (top dose mostly 57.5 µM), for inactives: top-dose activity change, negative = inhibition, hits mostly inhibitors; AID 588342;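 further: plate controls were vehicle for no effect and reference inhibitor for full effect; nearly all actives have a fitted effect of over 55% in size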
Target sequence (P08659 whole entry, looked up): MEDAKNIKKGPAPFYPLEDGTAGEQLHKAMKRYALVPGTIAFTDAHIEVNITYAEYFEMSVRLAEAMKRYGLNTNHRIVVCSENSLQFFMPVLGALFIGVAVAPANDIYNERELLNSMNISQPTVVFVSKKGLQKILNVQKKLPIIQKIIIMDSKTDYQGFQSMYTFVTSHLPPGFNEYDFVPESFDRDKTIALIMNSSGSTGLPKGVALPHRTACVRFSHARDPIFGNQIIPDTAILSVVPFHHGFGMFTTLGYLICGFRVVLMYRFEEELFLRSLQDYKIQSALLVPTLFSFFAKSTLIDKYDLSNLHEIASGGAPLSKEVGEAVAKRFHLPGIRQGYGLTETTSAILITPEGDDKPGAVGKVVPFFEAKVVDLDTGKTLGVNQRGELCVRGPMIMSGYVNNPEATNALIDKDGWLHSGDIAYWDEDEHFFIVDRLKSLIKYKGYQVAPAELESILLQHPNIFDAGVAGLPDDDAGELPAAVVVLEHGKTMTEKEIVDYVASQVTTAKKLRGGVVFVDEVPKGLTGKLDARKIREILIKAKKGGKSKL
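Purified P. pyralis luciferase, 10 nM final, with Km-level 10 uM D-luciferin and 10 uM ATP in 50 mM Tris acetate pH 7.5, 10 mM Mg acetate, 0.01% Tween-20, 0.05% BSA; 6-point qHTS titration about 60 µM downward; luminescence read.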
Rab9 prom act = activates the Rab9 promoter; AID 485297; hit rate 2.8% among 320,000; Huh7 Rab9 promoter-luciferase reporter, luminescence, 24 h; Potency, µM (highest dose often 9.22 µM), inactives show at the top dose activation, negative = inhibition, actives largely listed as activators; further: % of control where 0% means no effect; nearly all actives have a fitted effect of over 60% in size
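Luminescence from Amplite-detected luciferase (10 minutes, ambient) reports Rab9 promoter activation. Before that, stable Rab9-luciferase Huh7 cells (1500/well, reduced-serum OP-MEM I plus 10% FBS) were exposed to compound for 24 hours at 37C.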
* hit, by the source's call; [ ] = another dose, or the depositor's remark. The call rests on the fitted dose curve; in most records, active means well fitted curve in the direction sought with a large enough effect; inconclusive means small, poorly fitted or top-dose-only effect, or another doubt; inactive means no such curve, though single readings can be large; an effect the other way counts as inactive or inconclusive. Potency means the concentration at half of the fitted maximal effect.

For CCCOc1ccc(/C=C/C(=O)Nc2ccc([N+](=O)[O-])cc2)cc1 the results were ELG1 genotox -6%, ELG1 DNA repair inconclusive, NPC1 prom act -31%, FLuc modulator -9% and Rab9 prom act -37%.
For O=C(O)CN1C(=O)/C(=C/c2ccc(N3CCCCC3)o2)SC1=S the results were ELG1 genotox 0%, ELG1 DNA repair -4%, NPC1 prom act 0%, FLuc modulator 11µM* and Rab9 prom act 10%.
Screening COc1ccc(C2CCCN2C(=S)Nc2ccc(C)cc2Cl)cc1OC (centres undefined) returned ELG1 genotox 1%, ELG1 DNA repair inconclusive, SMN2 splice enh -85%, NPC1 prom act 2%, FLuc modulator -6% and Rab9 prom act -3%.
`COc1ccc(C(=O)Nc2cc(OC)c(Cl)cc2OC)cc1` gave ELG1 genotox 1%, ELG1 DNA repair inconclusive, SMN2 splice enh 16%, NPC1 prom act 16%, FLuc modulator 21µM* and Rab9 prom act 9%.
Screening O=C(Nc1ccccn1)c1cc2cc([N+](=O)[O-])ccc2s1 returned ELG1 genotox inconclusive, ELG1 DNA repair inconclusive, SMN2 splice enh inconclusive, NPC1 prom act 2µM*, FLuc modulator inconclusive and Rab9 prom act 1.4µM*.
`C(=N/Nc1ccccn1)/c1cccnc1` gave SMN2 splice enh 1%[9.22 µM].
CCn1c2ccccc2c2nnc(SCCCn3c(=O)[nH]c4ccccc43)nc21 was read as ELG1 genotox -30%, ELG1 DNA repair 23µM*, NPC1 prom act 4%, FLuc modulator -7% and Rab9 prom act -3%.
Screening COc1ccc(-c2ccc(SCC(=O)c3ccccc3)nn2)cc1OC returned ELG1 genotox -4%, ELG1 DNA repair inconclusive, SMN2 splice enh -1%, NPC1 prom act -1%, FLuc modulator 24µM* and Rab9 prom act 1%.
For O=C(Nc1ccc(Cl)c([N+](=O)[O-])c1)Nc1nc2ccccc2s1 the results were ELG1 genotox -5%, ELG1 DNA repair inconclusive, NPC1 prom act 18%, FLuc modulator inconclusive and Rab9 prom act 17%.
`O=C(c1cc([N+](=O)[O-])ccc1Cl)N1c2ccccc2Sc2ccccc21` gave ELG1 genotox 8%, ELG1 DNA repair -9%, SMN2 splice enh inconclusive, NPC1 prom act -2%, FLuc modulator -2% and Rab9 prom act -5%.
`O=S(=O)(c1ccc2c(c1)OCCO2)N1CCC(c2nc3ccc(Cl)cc3[nH]2)CC1` gave ELG1 genotox -20%, ELG1 DNA repair 18µM*, NPC1 prom act 0%, FLuc modulator 3% and Rab9 prom act 1%.
Screening Cc1cccc(S(=O)(=O)Nc2ccc(-c3cn4ccccc4n3)cc2)c1 returned ELG1 genotox 10%, ELG1 DNA repair 25%, SMN2 splice enh inconclusive, NPC1 prom act 27%, FLuc modulator 17µM* and Rab9 prom act inconclusive.
For CCC(NC(=O)c1cc(COc2cncc(Cl)c2)on1)c1ccncc1 (centres undefined) the results were ELG1 genotox -10%, ELG1 DNA repair -11%, NPC1 prom act 1%, FLuc modulator 1% and Rab9 prom act -4%.
Screening Cc1nn(-c2ccccc2)c(C)c1/C=N/NC(=O)c1cc(O)cc(O)c1 returned ELG1 genotox -15%, ELG1 DNA repair -29%, NPC1 prom act 0%, FLuc modulator 19µM* and Rab9 prom act -4%.
For COc1ccc(NC(=O)CN(c2ccccc2)S(=O)(=O)N(C)C)cc1OC the results were ELG1 genotox -7%, ELG1 DNA repair 0%, SMN2 splice enh 1µM*, NPC1 prom act 2%, FLuc modulator 2% and Rab9 prom act -1%.
`COc1ccc(OCCSc2nnc(C(C)NC(=O)c3ccccc3F)n2C)cc1` (centres undefined) gave ELG1 genotox -5%, ELG1 DNA repair -11%, SMN2 splice enh -5%, NPC1 prom act -3%, FLuc modulator 0% and Rab9 prom act -4%.
Screening COc1ccc2c(c1)sc(=NC(=O)CS(=O)(=O)c1ccc(F)cc1)n2C returned ELG1 genotox -6%, ELG1 DNA repair inconclusive, NPC1 prom act -3%, FLuc modulator 2% and Rab9 prom act -11%.
Screening C=CCc1cccc(/C=N/NC(=O)c2ccccc2OC)c1O returned ELG1 genotox inconclusive, ELG1 DNA repair inconclusive, SMN2 splice enh -102%, NPC1 prom act 24%, FLuc modulator 13µM* and Rab9 prom act -3%.
`O=C(CC12CC3CC(CC(C3)C1)C2)N/N=C/c1ccncc1` gave ELG1 genotox 2%, ELG1 DNA repair -3%, SMN2 splice enh 1%, NPC1 prom act 0%, FLuc modulator -1% and Rab9 prom act -3%.
CCCCOC(=O)Nc1ccc(C)c(Cl)c1 was read as ELG1 genotox inconclusive, ELG1 DNA repair inconclusive, SMN2 splice enh inconclusive, NPC1 prom act 3.5µM*, FLuc modulator 6.7µM* and Rab9 prom act 2.8µM*.
For Cc1ccccc1-c1ccc(C(=O)Nc2cccc(F)c2)o1 the results were ELG1 genotox inconclusive, ELG1 DNA repair inconclusive, SMN2 splice enh 13%, NPC1 prom act 6%, FLuc modulator 9.5µM* and Rab9 prom act 15%.
For Cc1ccc(/C=N/NC(=O)c2csc3c2CCCC3)cc1 the results were ELG1 genotox inconclusive, ELG1 DNA repair inconclusive, SMN2 splice enh 24%, NPC1 prom act 0%, FLuc modulator 11µM* and Rab9 prom act 24%.
Screening Clc1cccc(C2Nc3cccc4cccc(c34)N2)c1 returned ELG1 genotox -2%, ELG1 DNA repair -5%, NPC1 prom act 13%, FLuc modulator inconclusive and Rab9 prom act 8%.
Screening COc1cc(/C=N/NC(=O)C(=O)NCc2cccnc2)ccc1O returned ELG1 genotox 1%, ELG1 DNA repair 1%, SMN2 splice enh 4%, NPC1 prom act -5%, FLuc modulator 0% and Rab9 prom act -6%.
`CCCCCSc1nc(N2CCOCC2)c2c(c1C#N)CC(C)(C)OC2` gave ELG1 genotox 0%, ELG1 DNA repair -29%, SMN2 splice enh -12%, NPC1 prom act 1%, FLuc modulator 2% and Rab9 prom act -10%.
For Cc1ccc(CNC(=O)CCc2c(C)nc3c(-c4ccc(F)cc4)c(C)nn3c2C)cc1 the results were SMN2 splice enh 3% and FLuc modulator 3%.
`CC(/C=C/C(=O)c1ccc(C)cc1)=C\c1ccccc1` gave ELG1 genotox 18%, ELG1 DNA repair inconclusive, SMN2 splice enh -26%, NPC1 prom act inconclusive, FLuc modulator 4.3µM* and Rab9 prom act inconclusive.
N#CCc1c(C#N)c(N)nc(N2CCN(C=O)CC2)c1C#N was read as ELG1 genotox 2%, ELG1 DNA repair -1%, SMN2 splice enh -1%, NPC1 prom act 23%, FLuc modulator 0% and Rab9 prom act -3%.
Screening Cc1ccc(-c2cc(=O)c3cc(C)ccc3[nH]2)cc1 returned ELG1 genotox inconclusive, ELG1 DNA repair inconclusive, SMN2 splice enh 2.2µM*, NPC1 prom act inconclusive, FLuc modulator 0.67µM* and Rab9 prom act inconclusive.
